Measurements as given in ChEMBL document CHEMBL1961873, “Compounds: GSK PKIS; Assays: Nanosyn kinase panel” (2012).

Experiments:
[1] = target: T1, Tyrosine-protein kinase ITK/TSK (Homo sapiens) (UniProt Q08881); details: at 1 µM;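 note: values are mean percent inhibition of ITK from the GSK PKIS screen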
T1 sequence (whole entry): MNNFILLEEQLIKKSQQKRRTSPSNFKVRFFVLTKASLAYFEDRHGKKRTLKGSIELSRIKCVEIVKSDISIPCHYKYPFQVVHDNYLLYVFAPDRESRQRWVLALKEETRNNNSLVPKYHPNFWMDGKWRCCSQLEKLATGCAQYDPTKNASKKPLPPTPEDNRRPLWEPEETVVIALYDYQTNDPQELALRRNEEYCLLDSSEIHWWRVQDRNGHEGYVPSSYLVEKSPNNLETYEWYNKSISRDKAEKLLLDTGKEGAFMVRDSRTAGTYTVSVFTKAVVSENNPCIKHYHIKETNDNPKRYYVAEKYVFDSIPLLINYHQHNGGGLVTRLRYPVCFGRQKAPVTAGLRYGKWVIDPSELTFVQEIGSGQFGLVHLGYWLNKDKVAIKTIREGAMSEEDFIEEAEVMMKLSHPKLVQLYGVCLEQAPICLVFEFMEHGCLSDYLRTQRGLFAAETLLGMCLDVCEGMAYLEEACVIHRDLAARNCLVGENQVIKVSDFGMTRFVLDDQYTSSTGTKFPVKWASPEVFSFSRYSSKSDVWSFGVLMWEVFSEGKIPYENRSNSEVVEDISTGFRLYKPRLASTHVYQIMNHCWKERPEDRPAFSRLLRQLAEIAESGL

[2] = target: Tyrosine-protein kinase JAK1 (Homo sapiens) (UniProt P23458); details: at 0.1 µM
Chain of Tyrosine-protein kinase JAK1 (Homo sapiens) (P23458 whole entry): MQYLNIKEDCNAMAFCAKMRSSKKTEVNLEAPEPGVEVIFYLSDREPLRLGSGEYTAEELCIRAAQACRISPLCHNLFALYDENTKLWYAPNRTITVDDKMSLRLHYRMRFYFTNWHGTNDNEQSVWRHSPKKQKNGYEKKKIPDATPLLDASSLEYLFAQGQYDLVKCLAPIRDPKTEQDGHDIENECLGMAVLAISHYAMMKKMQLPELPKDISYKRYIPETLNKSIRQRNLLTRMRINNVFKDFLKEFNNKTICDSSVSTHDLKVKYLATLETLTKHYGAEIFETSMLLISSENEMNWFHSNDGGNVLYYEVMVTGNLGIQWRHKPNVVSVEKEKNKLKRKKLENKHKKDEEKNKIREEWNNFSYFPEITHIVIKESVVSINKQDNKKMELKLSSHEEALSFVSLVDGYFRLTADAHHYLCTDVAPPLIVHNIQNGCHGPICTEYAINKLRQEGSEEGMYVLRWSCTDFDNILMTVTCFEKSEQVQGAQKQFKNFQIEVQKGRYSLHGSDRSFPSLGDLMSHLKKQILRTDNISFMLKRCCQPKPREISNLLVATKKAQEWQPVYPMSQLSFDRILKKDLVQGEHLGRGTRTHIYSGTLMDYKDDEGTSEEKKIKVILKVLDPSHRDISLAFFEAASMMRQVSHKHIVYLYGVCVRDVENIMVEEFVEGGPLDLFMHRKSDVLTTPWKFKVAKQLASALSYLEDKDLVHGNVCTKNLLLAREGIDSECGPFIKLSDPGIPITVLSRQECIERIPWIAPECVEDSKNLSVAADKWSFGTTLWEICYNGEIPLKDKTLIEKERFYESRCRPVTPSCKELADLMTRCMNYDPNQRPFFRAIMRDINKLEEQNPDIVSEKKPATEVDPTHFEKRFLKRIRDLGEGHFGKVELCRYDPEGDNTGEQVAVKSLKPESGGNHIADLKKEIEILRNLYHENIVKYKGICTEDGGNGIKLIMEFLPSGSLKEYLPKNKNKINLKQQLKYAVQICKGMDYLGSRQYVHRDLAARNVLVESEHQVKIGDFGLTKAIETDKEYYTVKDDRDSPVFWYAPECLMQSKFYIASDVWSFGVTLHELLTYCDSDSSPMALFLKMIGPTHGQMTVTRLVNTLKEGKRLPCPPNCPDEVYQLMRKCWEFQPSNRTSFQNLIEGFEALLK

[3] = target: Tyrosine-protein kinase JAK1 (Homo sapiens) (UniProt P23458); details: at 1 µM
[4] = target: Tyrosine-protein kinase JAK2 (Homo sapiens) (UniProt O60674); details: at 0.1 µM
Chain of Tyrosine-protein kinase JAK2 (Homo sapiens) (O60674 whole entry): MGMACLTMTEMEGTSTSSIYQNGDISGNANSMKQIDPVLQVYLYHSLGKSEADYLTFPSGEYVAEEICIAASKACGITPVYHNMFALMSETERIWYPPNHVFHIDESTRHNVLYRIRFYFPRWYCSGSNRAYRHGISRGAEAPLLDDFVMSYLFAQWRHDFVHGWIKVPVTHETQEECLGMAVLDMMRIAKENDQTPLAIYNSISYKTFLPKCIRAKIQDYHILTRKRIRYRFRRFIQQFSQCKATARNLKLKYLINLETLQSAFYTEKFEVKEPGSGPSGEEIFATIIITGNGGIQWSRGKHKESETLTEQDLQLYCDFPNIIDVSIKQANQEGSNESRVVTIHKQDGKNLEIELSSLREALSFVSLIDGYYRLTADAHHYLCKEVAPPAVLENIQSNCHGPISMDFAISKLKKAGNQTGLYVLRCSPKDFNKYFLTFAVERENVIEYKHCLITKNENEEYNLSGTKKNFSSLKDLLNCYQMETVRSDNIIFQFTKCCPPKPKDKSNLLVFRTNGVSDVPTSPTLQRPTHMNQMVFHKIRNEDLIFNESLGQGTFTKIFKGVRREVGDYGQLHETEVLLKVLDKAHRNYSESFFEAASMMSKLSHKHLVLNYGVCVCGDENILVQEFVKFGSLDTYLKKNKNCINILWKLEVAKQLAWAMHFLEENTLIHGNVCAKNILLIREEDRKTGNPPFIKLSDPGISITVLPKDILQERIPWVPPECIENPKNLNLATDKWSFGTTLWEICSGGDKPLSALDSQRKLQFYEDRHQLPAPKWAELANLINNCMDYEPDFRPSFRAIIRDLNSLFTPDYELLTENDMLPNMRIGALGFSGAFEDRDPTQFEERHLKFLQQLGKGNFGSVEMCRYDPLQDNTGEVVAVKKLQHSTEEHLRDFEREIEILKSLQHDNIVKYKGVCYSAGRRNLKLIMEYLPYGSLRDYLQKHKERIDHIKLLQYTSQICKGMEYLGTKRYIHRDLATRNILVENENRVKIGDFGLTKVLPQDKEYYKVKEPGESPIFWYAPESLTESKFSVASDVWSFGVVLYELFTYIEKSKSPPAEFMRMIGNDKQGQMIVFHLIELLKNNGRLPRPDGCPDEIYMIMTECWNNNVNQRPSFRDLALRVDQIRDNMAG

[5] = target: Tyrosine-protein kinase JAK2 (Homo sapiens) (UniProt O60674); details: at 1 µM
[6] = target: T2, Tyrosine-protein kinase JAK3 (Homo sapiens) (UniProt P52333); details: at 0.1 µM
T2 sequence (whole entry): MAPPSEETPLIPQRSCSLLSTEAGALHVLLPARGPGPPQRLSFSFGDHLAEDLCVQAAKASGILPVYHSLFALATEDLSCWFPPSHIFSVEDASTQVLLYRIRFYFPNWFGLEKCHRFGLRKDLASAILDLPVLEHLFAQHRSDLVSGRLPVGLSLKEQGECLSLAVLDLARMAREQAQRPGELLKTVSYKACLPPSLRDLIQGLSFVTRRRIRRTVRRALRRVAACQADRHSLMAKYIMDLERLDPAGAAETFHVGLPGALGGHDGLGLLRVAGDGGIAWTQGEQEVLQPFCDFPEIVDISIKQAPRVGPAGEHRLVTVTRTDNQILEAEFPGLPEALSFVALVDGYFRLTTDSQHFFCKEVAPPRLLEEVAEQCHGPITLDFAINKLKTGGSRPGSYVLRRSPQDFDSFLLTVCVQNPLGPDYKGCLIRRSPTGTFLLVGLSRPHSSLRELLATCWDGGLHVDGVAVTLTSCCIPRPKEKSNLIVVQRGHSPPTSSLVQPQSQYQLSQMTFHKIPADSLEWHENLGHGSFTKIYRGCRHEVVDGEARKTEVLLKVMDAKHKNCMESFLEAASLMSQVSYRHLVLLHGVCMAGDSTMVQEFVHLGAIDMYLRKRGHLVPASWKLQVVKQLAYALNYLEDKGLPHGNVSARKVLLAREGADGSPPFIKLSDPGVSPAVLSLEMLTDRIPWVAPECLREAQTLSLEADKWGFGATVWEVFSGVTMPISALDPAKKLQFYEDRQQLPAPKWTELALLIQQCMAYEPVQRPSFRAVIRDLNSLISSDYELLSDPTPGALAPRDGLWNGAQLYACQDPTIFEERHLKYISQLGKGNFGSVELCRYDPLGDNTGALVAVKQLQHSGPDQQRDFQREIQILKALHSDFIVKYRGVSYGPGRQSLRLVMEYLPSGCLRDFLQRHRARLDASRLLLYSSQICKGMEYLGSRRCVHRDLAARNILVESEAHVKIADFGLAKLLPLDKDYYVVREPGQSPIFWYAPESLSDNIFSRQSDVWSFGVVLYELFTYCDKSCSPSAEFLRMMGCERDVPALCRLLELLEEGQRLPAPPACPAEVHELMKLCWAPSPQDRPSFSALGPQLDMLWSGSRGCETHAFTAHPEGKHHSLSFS

[7] = target: T2, Tyrosine-protein kinase JAK3 (Homo sapiens); details: at 1 µM
[8] = target: Vascular endothelial growth factor receptor 2 (Homo sapiens) (UniProt P35968); details: at 0.1 µM
Chain of Vascular endothelial growth factor receptor 2 (Homo sapiens) (P35968 whole entry): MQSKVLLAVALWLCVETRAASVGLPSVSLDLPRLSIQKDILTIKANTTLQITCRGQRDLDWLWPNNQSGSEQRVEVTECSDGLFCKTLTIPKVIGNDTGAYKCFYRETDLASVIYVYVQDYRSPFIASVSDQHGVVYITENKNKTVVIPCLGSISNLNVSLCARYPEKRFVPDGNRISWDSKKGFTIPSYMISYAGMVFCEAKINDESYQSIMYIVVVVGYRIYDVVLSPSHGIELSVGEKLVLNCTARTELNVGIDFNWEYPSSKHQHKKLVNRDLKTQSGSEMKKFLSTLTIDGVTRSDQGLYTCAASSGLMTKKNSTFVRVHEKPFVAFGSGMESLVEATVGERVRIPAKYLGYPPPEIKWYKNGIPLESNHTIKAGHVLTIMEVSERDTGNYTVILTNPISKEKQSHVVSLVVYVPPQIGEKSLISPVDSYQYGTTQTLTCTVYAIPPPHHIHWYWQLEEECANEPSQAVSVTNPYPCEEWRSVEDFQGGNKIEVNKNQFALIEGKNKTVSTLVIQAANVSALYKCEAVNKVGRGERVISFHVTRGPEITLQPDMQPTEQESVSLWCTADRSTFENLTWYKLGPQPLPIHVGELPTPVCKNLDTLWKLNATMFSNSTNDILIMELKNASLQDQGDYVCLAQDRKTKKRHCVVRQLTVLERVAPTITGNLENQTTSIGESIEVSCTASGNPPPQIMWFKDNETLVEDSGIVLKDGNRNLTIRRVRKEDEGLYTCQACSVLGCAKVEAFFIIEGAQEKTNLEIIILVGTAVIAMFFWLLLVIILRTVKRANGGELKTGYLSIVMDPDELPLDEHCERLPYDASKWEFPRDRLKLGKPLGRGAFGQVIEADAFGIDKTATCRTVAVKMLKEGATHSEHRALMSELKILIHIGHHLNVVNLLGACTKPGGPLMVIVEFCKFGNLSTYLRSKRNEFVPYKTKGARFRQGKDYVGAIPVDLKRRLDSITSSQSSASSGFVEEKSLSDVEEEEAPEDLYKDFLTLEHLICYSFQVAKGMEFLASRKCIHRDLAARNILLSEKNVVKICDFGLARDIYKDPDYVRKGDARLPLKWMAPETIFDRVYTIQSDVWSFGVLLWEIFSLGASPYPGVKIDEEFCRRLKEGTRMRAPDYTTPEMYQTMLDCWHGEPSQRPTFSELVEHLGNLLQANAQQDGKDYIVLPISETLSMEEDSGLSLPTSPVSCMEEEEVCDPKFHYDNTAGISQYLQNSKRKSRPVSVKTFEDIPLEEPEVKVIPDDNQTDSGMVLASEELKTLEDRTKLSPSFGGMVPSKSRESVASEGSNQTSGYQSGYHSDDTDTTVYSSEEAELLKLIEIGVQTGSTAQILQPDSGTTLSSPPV

[9] = target: Vascular endothelial growth factor receptor 2 (Homo sapiens) (UniProt P35968); details: at 1 µM
[10] = target: Mast/stem cell growth factor receptor Kit (Homo sapiens) (UniProt P10721); details: at 0.1 µM;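 note: values are mean inhibition of KIT, from the GSK PKIS dataset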
Chain of Mast/stem cell growth factor receptor Kit (Homo sapiens) (P10721 whole entry): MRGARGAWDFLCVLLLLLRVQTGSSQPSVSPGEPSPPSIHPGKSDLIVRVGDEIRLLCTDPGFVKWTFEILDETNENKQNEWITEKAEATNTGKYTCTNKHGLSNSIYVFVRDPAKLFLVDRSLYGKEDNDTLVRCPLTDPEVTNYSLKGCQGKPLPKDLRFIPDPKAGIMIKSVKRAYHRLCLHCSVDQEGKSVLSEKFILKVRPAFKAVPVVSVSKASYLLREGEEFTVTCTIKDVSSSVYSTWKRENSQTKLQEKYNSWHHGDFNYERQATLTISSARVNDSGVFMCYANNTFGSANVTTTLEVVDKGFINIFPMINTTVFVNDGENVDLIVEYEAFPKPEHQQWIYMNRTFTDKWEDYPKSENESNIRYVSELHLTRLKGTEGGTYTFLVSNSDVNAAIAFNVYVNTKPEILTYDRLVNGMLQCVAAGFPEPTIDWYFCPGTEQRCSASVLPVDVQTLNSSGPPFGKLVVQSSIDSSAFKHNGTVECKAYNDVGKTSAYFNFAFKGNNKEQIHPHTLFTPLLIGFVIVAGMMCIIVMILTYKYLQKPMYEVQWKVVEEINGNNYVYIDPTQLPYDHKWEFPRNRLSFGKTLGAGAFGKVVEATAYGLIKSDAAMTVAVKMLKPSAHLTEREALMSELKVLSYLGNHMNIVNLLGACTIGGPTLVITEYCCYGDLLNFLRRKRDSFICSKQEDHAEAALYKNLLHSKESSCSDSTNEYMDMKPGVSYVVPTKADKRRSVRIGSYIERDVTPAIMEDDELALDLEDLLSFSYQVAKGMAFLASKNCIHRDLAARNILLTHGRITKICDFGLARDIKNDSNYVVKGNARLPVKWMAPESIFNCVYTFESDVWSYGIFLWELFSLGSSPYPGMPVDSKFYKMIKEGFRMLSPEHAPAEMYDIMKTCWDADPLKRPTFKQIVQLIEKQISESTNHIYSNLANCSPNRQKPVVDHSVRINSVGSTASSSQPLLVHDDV

| Structure (SMILES) | inhibition [1] [%] | inhibition [2] [%] | inhibition [3] [%] | inhibition [4] [%] | inhibition [5] [%] | inhibition [6] [%] | inhibition [7] [%] | inhibition [8] [%] | inhibition [9] [%] | inhibition [10] [%] |
| --- | --- | --- | --- | --- | --- | --- | --- | --- | --- | --- |
| NS(=O)(=O)c1ccc(-c2ccc3c(NC(=O)C4CC4)n[nH]c3c2)cc1 | 6.67 | 1.47 | -1.13 | 1.06 | 2.65 | -0.06 | 2.45 | 3.61 | 8.35 | 3.61 |
| COc1cc2c(cc1Nc1nc(Nc3ccsc3C(N)=O)c3cc[nH]c3n1)N(C(=O)CN(C)C)CCC2 | 0.88 | 3.36 | 1.85 | 3.45 | -0.28 | -2.19 | -1.7 | 1.27 | 5.32 |  |
| NC(=O)c1sc(-n2cnc3cc(C(F)(F)F)ccc32)cc1OCc1ccccc1Br | 1.42 | 5.27 | 5.31 | 0.93 | -0.32 | -1.17 | 0.71 | 1.59 | 4.43 | -1.21 |
| Cc1cc(-c2ccco2)cc(C)c1/C=C/c1cncc(-c2nn[nH]n2)c1 | 0.9 | -0.35 | 3.09 | 0 | -0.44 | -1.94 | 0.31 | -2.08 | -0.14 | -0.86 |
| CCn1c(-c2nonc2N)nc2c(C#CCN)ncc(OCCCN)c21 | -1.36 | 4.06 | 13.7 | -1.01 | -1.7 | 5.62 | 4.64 | -3.31 | 5.24 | -1.96 |
| CCn1c(-c2nonc2N)nc2c(C#CC(C)(C)O)ncc(OC[C@@H]3CCCN3)c21 | 0.41 | 0.75 | 2.18 | -1.4 | -2.12 | -2.14 | 0.33 | 31.2 | 81.3 | -1.26 |
| NS(=O)(=O)c1ccc(N/C=C2\C(=O)Nc3ccc4ncsc4c32)cc1 | 8.24 | 5.09 | 26.8 | 1.74 | 11.1 | 6.45 | 54.4 | 43.8 | 75.3 | 50 |
| Nc1nonc1-c1nc2cnccc2n1C1CCCCC1 | 0.48 | -2.62 | 2.81 | -0.95 | -0.41 | -0.04 | 3.98 | 6.99 | 46.3 | -1.47 |
| Fc1ccc(-c2ncn(C3CCNCC3)c2-c2ccnc(Oc3ccccc3)n2)cc1 | -3.42 | 1.24 | -0.07 | -0.28 | -0.02 | -6.39 | -5.72 | 4.3 | 6.72 | 0.89 |
| COc1cccc(-n2ncc3c(N/N=C/c4ccncc4)ncnc32)c1 | 5.47 | 5.43 | 15.3 | 2.01 | 13.5 | -0.96 | 10.6 | 28.8 | 69.2 | 13.5 |
| CCn1c(-c2nonc2N)nc2c(C#CC(C)(C)O)ncc(OCC3CCNCC3)c21 | -1.96 | 4.7 | 12.5 | 0.61 | 1.31 | -4.99 | -3.39 | 34.8 | 71.2 | 4.46 |
| CCn1c(-c2nonc2N)nc2c(C#CC(C)(C)O)nc(O[C@@H](CN)c3ccccc3)cc21 | 0.91 | -1.37 | 4.4 | -0.3 | 0.78 | 0.59 | 3.54 | 86.8 | 75.4 | -1.5 |
| COc1cccc(COc2cc(-n3cnc4ccccc43)sc2C(N)=O)c1 | 0.54 | -1.14 | 0.01 | -1.09 | -2.1 | -1.45 | -1.13 | -3.84 | 3.07 | 0.16 |
| COc1cc(C=NNc2ncnc3c2cnn3Cc2ccccc2)ccc1O | 0.65 | -5.07 | 3.34 | -1.56 | -0.04 | 0.38 | 3.71 | -1.08 | 12.2 | -5.78 |
